Experimental findings from PubChem BioAssay AID602393 (Broad Institute, 2012) are described below.

The structures appear in SMILES notation. In all, about 350,000 compounds went through this assay and about 7,000 (2%) were called active. The full list was thinned out, with actives kept by preference. A number with no mark means an inactive call. Rule as the data show it: active = activation above about 40%; inconclusive = no clear call, values can overlap the other calls; inactive = below that.

This assay in a line: raisers of Bmi1 knock-in reporter signal – mouse ES cells, Bmi1 luciferase knock-in, single point, esBAF inhibitor project, primary screen (AID 602393).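 Also: 0% = median of the plate's neutral control wells and 100% = double that signal; a rise in the Bmi1 reporter signal indicates esBAF inhibition.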 The note with it: 24 h, at 12.5 µM, active compounds read high, 100% = twice the neutral-well signal.
With `C/C=C/c1ccc([C@H]2[C@@H](C#N)N(C(=O)CN3CCOCC3)[C@@H]2CO)cc1`, the reporter increase was -3.67%. With `CCOC(=O)CC1(NC(=O)c2cc(COc3cncc(Cl)c3)on2)CCCCC1` the figure was 2.06%; with `C=CCNC(=O)c1ccc2c3n(nc2c1)-c1ccc(C)cc1CO3`, 56.5% (active).

Consider `O=C(CCNC(=O)c1ccccc1Cl)NCc1ccco1`, for which the reporter increase is -4.58%. In the case of `C[C@@H]1CN([C@@H](C)CO)C(=O)Cc2cc(NC(=O)Nc3ccc(F)cc3)ccc2O[C@@H]1CN(C)C(=O)NC1CCCCC1`, the reporter increase is 1.74%. Then `COC(=O)c1ccc(CNC(=O)c2ccc3oc(C(C)C)nc3c2)cc1`, with 49% (active); and `COc1ccc(/C=N/Nc2nc(-c3ccc(C)cc3)c(C#N)c(=O)[nH]2)cc1`, with -5.86%; and `CN(C)CC(=O)Nc1ccc2c(c1)[C@H]1C[C@@H](CC(=O)NCc3ccc(-c4ccccc4)cc3)O[C@H](CO)[C@H]1O2`, with 4.03%. In the case of `C[C@@H]1CN([C@@H](C)CO)S(=O)(=O)c2ccc(C#CC3CCCC3)cc2O[C@H]1CN(C)S(C)(=O)=O`, the reporter increase is 20.1%. With `COc1ccc(Cc2nnc(NC(=O)c3ccc(OC)cc3OC)s2)cc1` the figure was 60.8% (active); with `CCn1nccc1C(=O)Nc1ccc(S(=O)(=O)NC23CC4CC(CC(C4)C2)C3)cc1`, 14.5%. With `Cc1ccccc1NC(=S)NC(=O)Cc1ccc(Cl)cc1` the figure was 5.51%; with `Fc1ccccc1COc1cccc2cccnc12`, 45.7% (active); with `COc1cccc(-c2noc(C3CCCN(C(=O)c4ccc(F)cc4)C3)n2)c1` (stereo not drawn), 5.64%. With `COc1cccc(C(O)c2nc(-c3ccc(C)c(C)c3)cs2)c1` (stereo not drawn) the figure was 3.8%; with `COc1ccc(-n2nc(C(=O)NCC(=O)N3CCN(c4ccccc4OC)CC3)c3ccccc3c2=O)c(OC)c1`, 30.3%.

On to `COc1ccc(Nc2cc(Sc3ccc(OC)cc3)ncn2)cc1`, for which the reporter increase was 13.3%. With `Cc1ccc(SCC(=O)NC(=O)NCc2ccco2)c(C)c1` the figure was -6.07%.

`Clc1cccc(Cc2c(-c3cccc(Cl)c3)nc3ccc(Cl)cn23)c1`: the reporter increase is 35.2%. Regarding `C[C@H](CO)N1C[C@H](C)[C@H](CN(C)C(=O)c2cnccn2)Oc2cc(C3=CCCC3)ccc2S1(=O)=O`, the reporter increase was 4.52%.

With `Cc1noc(C)c1NC(=O)Nc1ccc2c(c1)C(=O)N([C@@H](C)CO)C[C@H](C)[C@@H](CN(C)C(=O)C1CCCCC1)OCCCC[C@@H](C)O2`, the reporter increase is 3.6%. With `O=C(NCCCN1CCCCCC1)c1ccc(N2CCCC2=O)cc1` the figure was -4.86%; with `O=C(COC(=O)C1CCCO1)Nc1nc(-c2ccc(F)cc2)cs1` (stereo not drawn), 49.2% (active); with `CNC(=O)C[C@H]1CC[C@H]2[C@@H](COc3ccc(NC(=O)c4cccc(OC)c4)cc3C(=O)N2C)O1`, 4.25%.

For `Cc1c(NC(=O)c2c([N+](=O)[O-])cnn2C)c(=O)n(-c2ccccc2)n1C`, the reporter increase was -3.74%. With `CCCC(=O)Nc1ccc2c(c1)C(=O)N(C)C[C@H](OC)[C@H](C)CN(CCc1ccccc1)[C@H](C)CO2` the figure was -0.112%. Then `O=C(NNC(=S)NC1CCCCC1)c1ccccc1Cl`, with 12.8%. With `Cc1cc(-c2cccs2)nc(-n2cccc2)n1` the figure was 17.4%; with `Cc1ccc(C)c(N2CCN(C(=O)CCc3nc4ccccc4[nH]3)CC2)c1`, 10.7%; with `Cc1nn(Cc2ccc(Cl)c(Cl)c2)c(C)c1NC(=O)c1cc(C2CC2)on1`, 7.59%.

For `O=C(c1cc(COc2c(F)cccc2F)on1)N1CCSCC1`, the reporter increase is 53.1% (active). Then `CCc1ccccc1OCC(=O)Nc1nnc(C2CC2)s1`, with 1.33%. With `CO[C@H]1CN(C)C(=O)c2ccc(NC(=O)c3cc(C)on3)cc2OC[C@H](C)N(C)C[C@H]1C` the figure was -3.45%; with `CCOC(=O)N1CCC(NC(=O)CCc2ccccc2)CC1`, -4.64%; with `Cc1ccc(S(=O)(=O)N2C[C@H](O)COC[C@@H]3O[C@@H](CC(=O)NCC4CCCCC4)CC[C@H]32)cc1`, -0.379%. With `Cc1cc(C(=O)NCCc2ccc(Cl)cc2)c(C)o1` the figure was 55.1% (active).

For `COCC(=O)Nc1ccc2c(c1)OC[C@H](C)N(C(=O)c1ccccn1)C[C@@H](C)[C@H](OC)CN(C)C2=O`, the reporter increase is -4.41%. With `COc1cc(NC(=O)CCNC(=O)Cn2ccc3ccccc3c2=O)cc(OC)c1OC` the figure was 52.2% (active); with `CO[C@@H](CN(C)C(=O)c1cnccn1)[C@@H](C)CN([C@@H](C)CO)S(=O)(=O)c1ccc(Cl)cc1`, 0.654%.

Take `Cc1ccc(S/C(=N\S(=O)(=O)c2ccc(Cl)cc2)c2ccccc2)cc1`: the reporter increase is -7.08%. Turning to `NS(=O)(=O)c1ccc(Nc2nc(-c3ccccc3)cs2)cc1`, the reporter increase is 47.4% (active). With `COc1ccc(S(=O)(=O)N(C)C[C@H]2Oc3c(NS(=O)(=O)c4ccc(F)cc4)cccc3C(=O)N([C@H](C)CO)C[C@H]2C)cc1` the figure was 0.834%; with `O=C(c1noc2c1CCCC2)N1CCc2ccccc2C1`, 63.6% (active); with `Brc1ccccc1/C=N/Nc1nc2ccccc2o1`, 66.2% (active). In the case of `CCN1[C@@H]2Cn3c(ccc(C4=CCCCC4)c3=O)[C@H]1[C@@H](C(=O)N1CCCCC1)[C@@H]2CO`, the reporter increase is -1.1%. As to `C[C@@H]1CN([C@@H](C)CO)C(=O)Cc2cc(NS(=O)(=O)c3ccc(F)cc3)ccc2O[C@@H]1CN(C)S(=O)(=O)c1cccs1`, the reporter increase is 4.77%. With `CCC(=O)N(C)C[C@@H]1Oc2cc(C#CC(C)(C)O)ccc2S(=O)(=O)N([C@@H](C)CO)C[C@@H]1C` the figure was 1.13%; with `CO[C@@H]1CN(C)C(=O)c2cc(NS(=O)(=O)Cc3ccccc3)ccc2OC[C@H](C)NC[C@H]1C`, -0.575%; with `Cc1ccccc1OCC(=O)Nc1ccc2c(c1)ncn2C`, 68.1% (active). On to `CO[C@H]1CC[C@@H]2CCOc3c(C#N)cccc3C(=O)N(C)C[C@@H](OC)[C@H](C)C(=O)N(C)C[C@H]1O2`, for which the reporter increase is 3.07%. For the molecule `O=C(C1CCCC1)N1[C@H](CO)[C@H]2c3ccccc3N(S(=O)(=O)c3ccccc3)C[C@H]21`, the reporter increase is -4.06%. Then `O=C(C[C@H]1C=C[C@@H](NC(=O)c2cnccn2)[C@H](CO)O1)NCc1ccccc1F`, with -1.5%.

Regarding `C[C@H]1CCCCO[C@@H](CN(C)Cc2ccc3c(c2)OCO3)[C@@H](C)CN([C@@H](C)CO)C(=O)c2cc(NS(=O)(=O)c3ccc(F)cc3)ccc2O1`, the reporter increase was 3.56%.
